High-throughput results (PubChem BioAssay)
This is a sample that favours compounds with a hit; in the whole collection about 1.2% have one here.
gsp agonist: gsp mutant agonism | gsp mutant cells, cAMP HTRF, 30 min | Potency, µM (doses to about 76.9 µM), inactives show at the highest dose activation (cAMP increase), most hits filed as activators | 340,000 tested, 0.13% active; active = well fitted activation curve with a large enough effect; inconclusive = small, poorly fitted or top-dose-only effect, or another doubt; inactive = no such curve, though single readings can be large or run the other way; cell line not stated here;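 note: phosphodiesterase inhibitor Ro 20-1724 added with compounds to block cAMP breakdown; potency is the fitted concentration of half-maximal effect; nearly all actives have a fitted effect of over 60% in size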
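Cells stably selected in G418 were plated at 2000/well, grown 16-24 hr, then given compounds in DMSO with the PDE inhibitor […] (300 uM solution added) for 30 min at 37C; cAMP was read by HTRF.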
RXFP1 antag: RXFP1 (human) relaxin receptor antagonism; Q9HBX9; HEK293-RXFP1, relaxin-stimulated cAMP HTRF, 30 min; active compounds read low; activity change, negative = inhibition, % at 57.5 µM; 350,000 tested, 0.59% active; AID 1259400;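 active = activity change of -60% or lower, but not beyond a set lower limit; inconclusive = change between -60% and -40%, or beyond the set limit; inactive = change above -40%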; note: % is set by controls: 0 for no effect and ±100 for the full control effect
Target sequence (Q9HBX9 whole entry, looked up): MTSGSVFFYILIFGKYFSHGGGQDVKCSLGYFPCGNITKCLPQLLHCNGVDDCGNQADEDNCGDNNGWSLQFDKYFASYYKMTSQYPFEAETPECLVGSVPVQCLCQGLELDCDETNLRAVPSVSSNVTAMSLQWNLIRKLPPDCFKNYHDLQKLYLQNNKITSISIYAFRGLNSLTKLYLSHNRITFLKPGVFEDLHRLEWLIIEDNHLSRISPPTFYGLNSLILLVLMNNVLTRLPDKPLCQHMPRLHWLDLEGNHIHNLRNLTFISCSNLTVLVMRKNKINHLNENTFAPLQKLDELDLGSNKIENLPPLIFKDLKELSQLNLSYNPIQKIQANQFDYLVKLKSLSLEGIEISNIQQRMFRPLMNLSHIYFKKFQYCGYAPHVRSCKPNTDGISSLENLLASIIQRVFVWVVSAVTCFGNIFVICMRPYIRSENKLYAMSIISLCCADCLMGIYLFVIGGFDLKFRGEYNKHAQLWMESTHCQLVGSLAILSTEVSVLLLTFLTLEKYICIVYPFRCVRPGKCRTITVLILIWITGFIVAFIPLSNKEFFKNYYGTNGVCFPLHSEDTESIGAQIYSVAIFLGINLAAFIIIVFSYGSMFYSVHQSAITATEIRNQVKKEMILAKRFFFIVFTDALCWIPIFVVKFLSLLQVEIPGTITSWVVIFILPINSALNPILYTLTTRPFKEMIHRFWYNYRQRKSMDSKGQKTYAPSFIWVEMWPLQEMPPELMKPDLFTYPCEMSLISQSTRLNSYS
RXFP1 agonist: activates the human relaxin receptor RXFP1 | Potency, µM (doses to about 57.5 µM), inactives show top-dose activation, most hits filed as activators | AID 2676 | Q9HBX9 | HEK293T-RXFP1 cAMP TR-FRET, 30 min; response scale: percent of porcine relaxin response, buffer zero | 370,000 tested, 0.3% active; active = well fitted activation curve with a large enough effect; inconclusive = small, poorly fitted or top-dose-only effect; note: potency is the fitted concentration of half-maximal effect; % is set by controls: 0 for no effect and ±100 for the full control effect; nearly all actives have a fitted effect of over 60% in size
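cAMP rise read by TR-FRET after 30 min, 37C compound exposure (up to 58 uM) in RXFP1-transfected HEK293 cells with Ro 20174 present. EC50 from Hill-equation fits, with 29 nM porcine relaxin as 100% and buffer as basal.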
Akt phos inh: blocks phosphorylation of Akt. Neuro2A IGF-stimulated pAkt S473 HTRF, 20 min; active compounds read low. activity change, % for hits at 50 µM. 360,000 tested, 0.32% active; in the data active = activity change below about -80%; inconclusive = mostly about -51% to -80%; note: % is set by controls: 0 for no effect and ±100 for the full control effect
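Single-point screen (50 µM final compound) in Neuro2A cells stimulated 20 min with 6 nM IGF at 37 deg C. After lysis, Ser473-phosphorylated Akt read by HTRF (ex 330 nm, em 615/665 nm) as the 665/615 ratio.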
gsp antagonist: gsp mutant antagonism | 340,000 tested, 0.4% active | AID 624288 | gsp-mutant cells, cAMP HTRF, 30 min | Potency, µM (titrated, usually from 76.9 µM), for the others: at the top dose activity change, negative = inhibition, most hits filed as inhibitors; calls by dose curve; cell line not stated here;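 note: intracellular cAMP measured with PDE inhibitor Ro 20-1724 present during compound exposure; potency is the fitted concentration of half-maximal effect; % is set by controls: 0 for no effect and ±100 for the full control effect; nearly all actives have a fitted effect of over 65% in size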
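Measurement of cellular cAMP by homogeneous time-resolved fluorescence following a 30 min compound exposure at 37C. The PDE inhibitor […] was present throughout; the assay buffer was DPBS with 0.05% BSA and 0.005% Tween 20.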
The depositor's hits bear a star; i = inactive; u = inconclusive; x = not tested or not shown; [ ] = dose if it differs, or a comment.

SMILES	gsp agonist	RXFP1 antag	RXFP1 agonist	Akt phos inh	gsp antagonist
Cc1c(C(=O)NCc2ccc(Cl)cc2)sc2nc3n(c(=O)c12)CCCCC3	x	-2	0%	x	x
CCOc1ccc2[nH]c(=O)c(CN(Cc3ccccc3)C(=O)N3CCCC3)cc2c1	-28%	0	2%	-132%*	4%
O=C(Nc1c(-c2ccccc2)nc2sccn12)c1ccccc1	-2%	-7	0%	-106%*	2%
CN(c1ccccc1)S(=O)(=O)c1cccc(NC(=O)COc2cccc([N+](=O)[O-])c2)c1	-5%	-1	1%	i	u
COc1ccc(-c2cccc(NS(=O)(=O)c3cc(C)c(Cl)cc3C)c2)nn1	x	-9	2%	x	x
N#C/C(=C/c1ccc(C(=O)O)cc1)C(=O)NCc1ccccc1	-1%	-10	0%	i	7%
COc1ccccc1NC(=O)c1oc2ccccc2c1NC(=O)c1cc(OC)c(OC)c(OC)c1	21%	-10	x	-93%*	26%
CCc1cc(=O)oc2cc(C)cc(O)c12	u	x	u	i	-1%
Cc1ccc(NC(=S)N/N=C2/CCCCc3ccccc32)cc1	-15%	-61*	-1%	i	u
CCS(=O)(=O)c1ncc(Cl)c(C(=O)Nc2ccccc2)n1	x	-88*	0%	x	x
Cc1ccc(-c2ccccc2C#N)cc1	x	-8	x	x	x
Cc1cn(S(=O)(=O)c2ccc(Br)c3ccccc23)cn1	x	x	22µM*	x	x
CC(C)CCn1c(=O)c2ccccc2n2c(CCC(=O)NCC3CCCO3)nnc12 (stereo unspecified)	32µM*	-13	u	i	6%
CCN(CC)c1ccc(NC(=O)CN(C)S(=O)(=O)c2cccc3nsnc23)c(C)c1	x	-14	2%	x	x
CCOC(=O)N1CCc2c(sc(NCc3cccc(F)c3)c2C(=O)Nc2ccc(OC)cc2OC)C1	x	-13	0%	x	x
COc1ccc(NS(=O)(=O)c2cccc(C(=O)NCC(c3ccco3)N3CCCCC3)c2)cc1 (stereo unspecified)	-14%[15.4 µM]	-73*	1%	i	-5%
Cc1ccccc1NC(=O)c1c(C)[nH]c(=S)c(C#N)c1-c1ccc(Cl)cc1	-1%[15.4 µM]	-18	8%	i	1%
COc1ccc(NC2=NCCC(=O)N2Cc2cccs2)cc1	-7%	4	1%	-111%*	2%
O=C1CCN(C(=O)Nc2cccc(Cl)c2)N1	15%	-2	0%	-120%*	4%
Brc1ccc(OCc2ccccc2)c(CNCc2ccncc2)c1	-28%	-89*	-1%	i	u
COc1ccc(-c2oc3ncn4nc(COc5ccccc5)nc4c3c2-c2ccc(OC)cc2)cc1	-3%	4	4%	i	5%
COc1ccccc1/C=C/C(=O)c1ccccc1	16%	5	1%	i	-8%
C=CCn1c(=O)c(CCC(=O)Nc2ccc(N3CCOCC3)cc2)nc2cc(C(F)(F)F)ccc21	u	-68*	-2%	i	-2%
CN1C(=O)/C(=C/c2ccccc2F)Sc2ccc(C(=O)N3CCCC3)cc21	5%	-25	-1%	i	28µM*
COc1ccc(Nc2nc(N3CCCCC3)c3ccccc3n2)cc1	-6%	-66*	3%	i	-33%
SMILES	gsp agonist	RXFP1 antag	RXFP1 agonist	Akt phos inh	gsp antagonist
O=[N+]([O-])c1cc(/C=N\Nc2nc(-c3ccccc3)cs2)ccc1O	-50%	-65*	3%	i	u
Cc1ccc(Cl)cc1N(C)C(=O)c1cnc(N2CCOCC2)c2ccccc12	x	-9	0%	x	x
CC(=O)c1ccc(/C=C/c2nc3ccccc3n2C)o1	u	49	25µM*	i	-2%
Oc1c(C=Nc2ccccc2)sc2ccccc12	5%	-70*	4%	i	-25%
Cc1ccc(C(=O)O)cc1NC(=O)C1=CSCCO1	13%	-110*	0%	x	-4%
COc1ccc(OC)c(C2C(C(=O)Nc3ccc(C)cc3)=C(C)Nc3nnnn32)c1 (stereo unspecified)	x	x	5%	x	x
CCS(=O)(=O)c1nc(S(=O)(=O)c2ccc(C)cc2)c(N2CCN(C)CC2)s1	u	6	25µM*	x	-3%
CC(=O)N(Cc1cccnc1)c1nc2c(F)cc(F)cc2s1	x	-13	2%	x	x
CCOc1ccc(/C(O)=C2/C(=O)C(=O)N(CCCN3CCOCC3)C2c2ccc(C)cc2)cc1C (stereo unspecified)	39%	-1	27%	i	11µM*
C=CCOc1ccc(CNn2cn[nH]c2=S)cc1OC	-12%	1	2%	i	0%
NC(=O)c1ccsc1NC(=O)COC(=O)/C=C/c1ccccc1	23%[15.4 µM]	-69*	0%	i	u
Cc1cc(C)c(C#N)c(SCC(=O)Nc2ccc(S(=O)(=O)Nc3onc(C)c3C)cc2)n1	18µM*	x	14%	i	5%
CCCC12CN3CC(C)(CN(C1)C3c1ccc(OC)cc1)C2=O (stereo unspecified)	u	-27	3%	i	3%
O=C(CSc1nncn2c1cc1occc12)Nc1ccccc1C(F)(F)F	x	-7	u	x	x
CCOc1ccc(-c2nc(CCl)cs2)cc1	1%	11	-1%	i	2%
COc1ccc(C)cc1NS(=O)(=O)c1cc(C)ccc1C	u	3	1%	i	4%
COc1ccc(CNC(=O)CCC2N=C3c4ccccc4N=C(SCc4cccc(F)c4)N3C2=O)cc1 (stereo unspecified)	x	-13	3%	x	x
CCn1nnc2cc(C(=O)Nc3cccc(C)c3C)ccc21	x	12	8%	x	x
COc1cccc(C2Nc3ccccc3C(=O)N2c2ccc(F)cc2)c1O (stereo unspecified)	-25%	-9	3%	i	-6%
O=C(N/N=C/c1cc(Br)c(Br)o1)c1cc2ccccc2o1	u	-63*	3%	i	-18%
CCOCCSc1nc2c(c(=O)[nH]c(=O)n2C)n1CCCc1ccccc1	0%	3	1%	-114%*	10%
COCCNC(=O)c1cc(C)ccc1C	30%[15.4 µM]	-6	3%	i	8%
COc1ccc(-c2cc(=S)ss2)cc1	x	-12	x	x	x
CCOc1ccc(NC(=O)c2nc(S(=O)(=O)Cc3ccccc3F)ncc2Cl)cc1	x	u	3%	x	x
CCCN1CCN(CCCNC(=O)c2cnn(-c3ccc(F)cc3)c2-n2cccc2)CC1	x	x	4%	x	x
SMILES	gsp agonist	RXFP1 antag	RXFP1 agonist	Akt phos inh	gsp antagonist
CCCCOc1ccc(C(=O)Nc2onc3c2CCCC3)cc1	x	-32	-1%	x	x
Cc1ccc(NC(=O)CN2C(=O)CC(c3ccco3)Sc3ccccc32)cc1Cl (stereo unspecified)	x	x	2%	x	x
C[C@H](CO)N1C[C@H](C)[C@H](CN(C)S(=O)(=O)c2ccc(F)cc2)Oc2ncc(Br)cc2C1=O	u	2	x	i	x
CC(=O)c1cc2ccccc2s1	x	14	x	x	x
CCN(Cc1ccccc1)S(=O)(=O)c1ccc2c(c1)NC(=O)CS2	u	-72*	3%	x	2%
O=[N+]([O-])c1cc(-c2nc(-c3cccnc3)no2)ccc1NCc1ccccc1	x	x	-5%	x	x
Cc1ccc(-c2nnc(SCc3ccccc3C#N)o2)cc1	x	x	-1%	x	x
